Laboratory results: PubChem BioAssay (NCATS)
Results filed as inconclusive are left out. The source made the active and inactive calls. Calls follow the shape of the dose curve; as a rule, active = well fitted inhibition curve with a large enough effect; inconclusive = small, poorly fitted or top-dose-only effect; inactive = flat fitted curve, though single readings scatter.

biological target: Phospholipid hydroperoxide glutathione peroxidase GPX4 (Homo sapiens) (UniProt P36969); experiment: Primary qHTS Assay for Inhibitors of Recombinant Selenoprotein Glutathione Peroxidase 4 (GPX4) (AID 1845192); settings: recombinant GPX4, GR-coupled NADPH fluorescence, 15 min; series mostly up to 50 µM; activity change, negative = inhibition: at the top concentration; also: nearly all actives have a fitted effect of over 65% in size
Sequence (P36969 whole entry, looked up): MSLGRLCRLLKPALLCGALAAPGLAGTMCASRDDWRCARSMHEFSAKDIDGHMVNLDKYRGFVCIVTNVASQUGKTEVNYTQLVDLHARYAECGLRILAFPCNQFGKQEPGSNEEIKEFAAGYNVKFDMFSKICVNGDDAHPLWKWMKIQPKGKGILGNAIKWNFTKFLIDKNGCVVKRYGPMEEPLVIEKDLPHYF
From the text: Assay Provider: Elias S.J. Arner MD PhD.
Department of Medical Biochemistry and Biophysics
Karolinska Institutet, Solna, Stockholm, Sweden
Selenoprotein glutathione peroxidases (GPX), like the ubiquitously expressed GPX1 and the ferroptosis modulator GPX4, enact their antioxidant activities by reducing hydroperoxides using glutathione. […] GPX1 and GPX4 inhibitors have thus shown promise as anti-cancer agents. Existing inhibitors are often promiscuous, or modulate GPX activity only indirectly, so novel direct inhibitors identified through screening against GPX1 and GPX4 could be valuable. Here, we developed optimized glutathione reductase (GR)-coupled GPX assays for the biochemical high-throughput screen (HTS) of almost 12,000 compounds with known mechanisms of action. Initial hits were triaged using a GR counter-screen, assessed for isoform specificity using a separate GPX2 assay, and were assessed for general selenocysteine-targeting activity using a thioredoxin reductase (TXNRD1) assay. With this suite of assays, we identified novel GPX1/GPX2- and GPX4-specific inhibitors and can here present a validated pipeline for future discovery research for selenoprotein-targeting agents.
SEQUENCE No. (e.g., 1, 2, 3, etc.); […] (e.g., Cells, Incubation, Reagent, etc.); VALUE; DESCRIPTION.
1; Reagent 1; 3 uL; 333.33 nM GPx4 enzyme or no enzyme control in 1536-well, black, solid Greiner assay plate.
2; Compound; 25 nL; Kalypsis pin tool (Wako USA) equipped with a 1536-well pin head.
3; Incubation; 30 min; room temperature.
4; Reagent 2; 1 uL; 500 nM GR, 5 mM GSH, 2.5 mM NADPH solution
5; Reagent 3; 1 uL; 2.5 mM CHP in 50% EtOH.
6; Detection; Fluorescence; ViewLux microplate reader, excitation 340 nm and emission 450 nm.
7; Incubation; 15 min; room temperature.
8; Detection; Fluorescence; ViewLux microplate reader, excitation 340 nm and emission 450 nm.
NOTES (numbers refer to Sequence numbers above)
1. 3 µL of 333.33 nM GPX4 and 0.016% BSA in assay buffer (50 mM Tris-HCl, 2 mM EDTA (pH 7.5), 150 mM NaCl) was added to columns 3-48 of 1536-well plates using a BioRAPTR Flying Reagent Dispenser (Let's Go Robotics (LGR), Carlsbad, CA). A no-enzyme control (0.01% BSA in TES assay buffer) was added to columns 1-2.
2. 25 nL, library and DMSO controls were added to each well with a pin tool (Kalypsys).
3. The assay plates were incubated for 30 minutes at room temperature.
4. 1 µL of master mix (500 nM glutathione reductase (GR), 5 mM reduced glutathione (GSH), 2.5 mM NADPH in assay buffer) was added.
5. 1 µL of cumene hydroperoxide (CHP) ([2.5 mM] in 50% EtOH) was then added within 5 minutes to initiate the reaction. Final concentrations were: 200 nM GPX4, 1 mM GSH, 0.5 mM CHP, 0.5 mM NADPH, 100 nM GR, 0.01% BSA.
6. Initial fluorescence readout (t=0) at 340/450 nm was measured using a ViewLux multimodal detector (PerkinElmer, Waltham, MA).
8. Endpoint fluorescence readout (t=15) at 340/450 nm was measured 15 min after room temperature incubation.
% is scaled to controls: 0 for no effect and ±100 for the full control effect; potency is read from the fitted curve at half-maximal effect.

| Compound | outcome | activity change, negative = inhibition | Potency |
| --- | --- | --- | --- |
| COc1ccc(CNC(=O)c2cc(-c3cncc(Cl)c3)cnc2-c2ccccn2)nc1OC | inactive | – | – |
| COC(=O)/C=C/C(=O)OC | inactive | – | – |
| [2H]C([2H])(Nc1nc(-c2ccccc2C([2H])(C([2H])([2H])[2H])C([2H])([2H])[2H])ncc1C)c1ccc(-n2ccnn2)cc1 | – | -6.69% (inactive) | – |
| N=C1CCCN1Cc1[nH]c(=O)[nH]c(=O)c1Cl | – | – | inactive |
| C=CCNc1c(O)cc2c(O)c1C[C@@H](C)C[C@H](OC)[C@H](O)[C@@H](C)/C=C(/C)[C@H](OC(N)=O)[C@@H](OC)/C=C\C=C(\C)C(=O)N2 | – | -21% (inactive) | – |
| C[C@H]1CN(C2COC2)CCN1c1ccc(Nc2cc(-c3ccnc(N4CCn5c(cc6c5CC(C)(C)C6)C4=O)c3CO)cn(C)c2=O)nc1 | – | -18.1% (inactive) | – |
| CN(C)CCNC(=O)COc1c2cccc1Cc1cccc(c1OCC(=O)NCCN(C)C)Cc1cccc(c1OCC(=O)NCCN(C)C)Cc1cccc(c1OCC(=O)NCCN(C)C)C2 | inactive [at 9.73 µM] | – | – |
| C=C1CCC2[C@](C)(CO)C(O)CC[C@]2(C)C1C/C=C1/C(=O)OCC1O (stereo not given in full) | – | 2.57% (inactive) | – |
| CC(C)(O)CC[C@@H](O)[C@](C)(O)[C@H]1CC[C@@]2(O)C3=CC(=O)[C@@H]4C[C@@H](O)[C@@H](O)C[C@]4(C)[C@H]3CC[C@]12C | – | -26.6% (inactive) | – |
| Cc1[nH]nc2ncc(C(=O)N3CCC[C@H]3c3ccc(Cl)cc3)cc12 | – | 3.65% (inactive) | – |
| CCOC(=N)c1nc2ccc3ncnc(Nc4cc(F)c(F)cc4Cl)c3c2s1 | – | -12.9% (inactive) | – |
| Cc1c[nH]c2nc(Nc3ccc(N4CCN(C)CC4)c(F)c3)nc(-c3cccc(CC#N)c3)c12 | – | -12.1% (inactive) | – |
| C/C=C(/C)C(=O)O[C@H]1C(C)=CC23C(=O)C(C=C(CO)[C@@H](O)[C@]12O)[C@H]1[C@@H](C[C@H]3C)C1(C)C (stereo not given in full) | – | – | inactive |
| C=C1C(=O)O[C@H]2C[C@H](C)C(/C=C/C(C)=O)=CC[C@H]12 | – | -5.65% (inactive) | – |
| OC1CCC([C@H](O)C[C@H]2c3c(F)cccc3-c3cncn32)CC1 (stereo not given in full) | inactive | – | – |
| CONC(=O)Nc1ccc(-c2sc3c(c2CN(C)Cc2ccccc2)c(=O)n(-c2ccccc2)c(=O)n3Cc2c(F)cccc2F)cc1 | inactive | – | – |
| C=C1C(=O)O[C@@H]2[C@H]3C(C)=CC[C@@]34O[C@@]4(C)CC[C@@H]12 | – | 0.128% (inactive) | – |
| O=C(Nc1ccc(OC(F)(F)Cl)cc1)c1cnc(N2CC[C@@H](O)C2)c(-c2ccn[nH]2)c1 | – | -18.1% (inactive) | – |
| CC(=O)c1ccc2c(c1)c1cc(C(C)=O)ccc1n2CCNC(C)C | – | – | 16.1 µM (active) |
| COCCNc1cc(NC(=O)N2CCCc3cc(CN4CCN(C)CC4=O)c(C=O)nc32)ncc1C#N | inactive [at 9.73 µM] | – | – |

| Compound | outcome | activity change, negative = inhibition | Potency |
| --- | --- | --- | --- |
| CCn1c(=O)c(-c2ccc(-c3cncc(C)n3)cc2Cl)cc2cnc(NCCC3CCN(C)CC3)nc21 | – | -3.33% [at 4.52 µM] (inactive) | – |
| Cn1cc(/C=C2\C(=O)Nc3cccnc32)c2ccccc21 | – | -11.2% (inactive) | – |
| CN1C(=O)[C@@H](NC(=O)c2n[nH]c(Cc3ccccc3)n2)COc2ccccc21 | – | 4.13% (inactive) | – |
| COc1ccc([C@@H](O)[C@@H](C)Oc2ccc([C@H]3O[C@H](c4ccc(O[C@H](C)[C@H](O)c5ccc(OC)c(OC)c5)c(OC)c4)[C@H](C)[C@H]3C)cc2OC)cc1OC | – | -17.1% (inactive) | – |
| Ac-PHSCN-NH2 | – | -3.77% (inactive) | – |
| C[C@@H]1C(=O)OC2[C@H](O)[C@]34[C@H]5C[C@@H](C(C)(C)C)[C@]36[C@@H](OC(=O)[C@@H]6O)O[C@@]4(C(=O)O5)[C@]21O (stereo not given in full) | inactive | – | – |
| C[C@]12CCC3[C@@H](CC[C@H]4NC(=O)C=C[C@]34C)[C@@H]1CC[C@@H]2C(=O)Nc1cc(C(F)(F)F)ccc1C(F)(F)F (stereo not given in full) | inactive | – | – |
| Cc1cc(Nc2cc(N)ncn2)c(=O)n2c1C(=O)NC21CCCCC1 | – | -3.94% [at 27.8 µM] (inactive) | – |
| OCCOc1ccc(/C(=C(/CCCl)c2ccccc2)c2ccccc2)cc1 | – | – | inactive |
| CCN(CC)C(=O)Cc1csc(NS(=O)(=O)c2cccc(Cl)c2C)n1 | – | -0.667% (inactive) | – |
| COC(=O)c1ccc([C@H]2c3[nH]c4ccccc4c3C[C@H](C(=O)OC)N2C(=O)CCl)cc1 | – | -16.5% (inactive) | – |
| CCC(=O)OCC(=O)C1(OC(=O)CC)C(C)CC2C3CCC4=CC(=O)C=CC4(C)C3(F)C(O)CC21C (stereo not given) | – | -9.86% (inactive) | – |
| CC1(C)CCC2(CC1)N[C@@H](C(=O)N[C@@H]1CC[C@@H](C(N)=O)OC1)[C@H](c1ccnc(Cl)c1F)[C@]21C(=O)Nc2cc(Cl)ccc21 | – | -14.9% (inactive) | – |
| C[C@H](NC(=O)[C@H]1NCC[C@@H]1O)c1ccc(-c2noc(CCC3CCCC3)n2)cc1 | inactive | – | – |
| CN(C)C/C=C/C(=O)Nc1cc2c(Nc3ccc(F)c(Cl)c3)ncnc2cc1O[C@H]1CCOC1 | – | – | inactive |
| CN(C(=O)CNC(=O)/C=C/c1cccc(Cl)c1)C1CCS(=O)(=O)CC1 | inactive | – | – |
| COC1=C2C[C@H](C)C[C@H](OC)[C@H](O)[C@@H](C)/C=C(/C)[C@H](OC(N)=O)[C@@H](OC)/C=C\C=C(\C)C(=O)NC(=CC1=O)C2=O | – | -54.4% (inactive) | – |
| C[C@@H]1[C@H](O)[C@@H](C)/C=C/C=C/C=C/C=C/C=C/C=C/C=C/[C@H](O[C@@H]2O[C@H](C)[C@@H](O)[C@H](N)[C@@H]2O)C[C@@H]2O[C@](O)(C[C@@H](O)C[C@@H](O)[C@H](O)CC[C@@H](O)C[C@@H](O)CC(=O)O[C@H]1C)C[C@H](O)[C@H]2C(=O)O | – | -19.5% (inactive) | – |
| Nc1nc(F)nc2c1ncn2[C@@H]1O[C@H](COP(=O)(O)O)[C@@H](O)[C@@H]1O | – | – | inactive |
| O=C(/C=C\n1cnc(-c2cc(C(F)(F)F)cc(C(F)(F)F)c2)n1)NNc1ccccn1 | – | 4.33% (inactive) | – |
